# Reference: PubChem BioAssay (NCI)
# Compounds without any hit were thinned out: in the full panel of roughly 79,000, 15% have a hit. A number with no mark means an inactive call. Calls of active or inactive are those of the source. No stated cut-off is given here; in the data, active means growth inhibition above about 70%; inactive means the rest.
# Assays:
# [1] = NCI Yeast Anticancer Drug Screen. Data for the rad50 strain (AID 155);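 further: 0% = growth of vehicle-only cultures of the same strain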; conditions: S. cerevisiae rad50 strain growth inhibition; at 50.0 µM; stronger effect = higher value
# Summary of the method: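 Vehicle-treated cultures provide the reference for the growth inhibition reported for compound-exposed, repair-deficient yeast.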
# [2] = NCI Yeast Anticancer Drug Screen. Data for the mec2-1 strain (AID 157); conditions: S. cerevisiae mec2-1 strain, at 50.0 µM, stronger effect = higher value
# Summary of the method: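 Growth inhibition is read against vehicle-treated controls after compound exposure of the mec2-1 yeast strain, which is defective in DNA damage repair or cell cycle control.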
# [3] = NCI Yeast Anticancer Drug Screen. Data for the sgs1 mgt1 strain (AID 161);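 further: 0% = growth of cultures given vehicle only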; conditions: S. cerevisiae sgs1 mgt1 strain, at 50.0 µM, stronger effect = higher value
# Summary of the method: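 This yeast growth screen uses a strain with defined DNA-repair lesions; compound-treated growth is compared with vehicle-treated growth.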
# [4] = NCI Yeast Anticancer Drug Screen. Data for the cln2 rad14 strain (AID 165);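 further: 0% = growth equal to vehicle treated cultures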; conditions: S. cerevisiae cln2 rad14 strain, at 50.0 µM, stronger effect = higher value
# Summary of the method: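 Growth inhibition, relative to vehicle-treated controls, is the read-out. The test organism is a yeast strain with defined genetic alterations, cln2 rad14.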
# [5] = NCI Yeast Anticancer Drug Screen. Data for the bub3 strain (AID 167); conditions: S. cerevisiae bub3 mutant strain, at 50.0 µM, stronger effect = higher value
# Summary of the method: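 Mutant yeast screening strain plus compound; vehicle-treated cultures serve as the 0% inhibition reference.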
# [6] = NCI Yeast Anticancer Drug Screen. Data for the mlh1 rad18 strain (AID 175); conditions: S. cerevisiae mlh1 rad18 strain growth inhibition; at 50.0 µM; stronger effect = higher value
# Summary of the method: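 Cells of a genetically altered yeast strain, deficient in DNA damage repair, were treated with compound. Their growth was then compared with that of vehicle-treated cultures to give inhibition.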
SMILES,growth inhibition [1],growth inhibition [2],growth inhibition [3],growth inhibition [4],growth inhibition [5],growth inhibition [6]
NC(=O)c1nnn2c1nc(N)c1cc(Cl)ccc12,-28.4%,-26.6%,-9.55%,-18.4%,-27.6%,-22.6%
CSC(=O)/C=C1\SS/C(=C\C(=O)SC)S1,-10%,-10.4%,-13.1%,-5%,-11.2%,-16.1%
COc1ccc(C=Nc2ccc([N+](=O)[O-])cc2O)cc1,12.9%,2.7%,12.1%,-10.9%,19.6%,1.6%
CC(=O)OCC1OC(n2c(-c3ccc(C)cc3)cc(-c3ccccc3)c(C#N)c2=S)C(OC(C)=O)C(OC(C)=O)C1OC(C)=O (centres undefined),17.9%,9.35%,6.15%,-8.55%,27.9%,27.8%
CS(=O)(=O)OCC(=O)NCCCCNC(=O)COS(C)(=O)=O,-12.4%,2.7%,4.55%,-29.5%,7.45%,10.3%
CCCCOC(=O)C1C(c2ccc(Cl)cc2)NC(c2ccc(Cl)cc2)C(C(=O)OCCCC)S1(=O)=O (centres undefined),-28.2%,-15.1%,-14.5%,-1.4%,-2.35%,-45.2%
CO/C=C/CCCO,-14.8%,-16.5%,-14.8%,7.55%,-3.55%,-9.7%
CC(C)C1CC[C@H](C)C[C@@H]1OC(=O)C(C(=O)O[C@H]1C[C@@H](C)CCC1C(C)C)C(O)[C@@H]1OC(C)(C)O[C@H]1C1COC(C)(C)O1 (some centres undefined),73.8% (active),90.8% (active),91.9% (active),44.7%,90.8% (active),56.9%
O=C1NN2CCCN=C2c2ncccc21,15.2%,2.1%,8.1%,17.1%,2.7%,20.8%
CCOC(=O)C(NC(=O)Cc1ccccc1)C(=O)O (centres undefined),-18.8%,15.5%,-3.2%,-6.4%,-1.65%,3.35%
Cc1cc(C)c(NS(=O)(=O)c2ccc(Cl)cc2)cc1C,94.5% (active),85.8% (active),92.2% (active),70%,87.6% (active),90.5% (active)
Cc1ccc(S(=O)OCC23CC4CC(CC(C4)C2)C3)cc1 (centres undefined),17.5%,1.6%,-1.05%,17.5%,-5.55%,-30.6%
O=S(=O)(O/C(=C(\OS(=O)(=O)C(F)(F)F)c1ccccc1)c1ccccc1)C(F)(F)F,6.9%,-20.2%,-21.1%,-4.8%,-2.65%,10%
COc1cc(-c2c(C)c(C)nc(OC)c2C#N)cc(OC)c1OC,-1.05%,-13.9%,-24%,-19.1%,-15.2%,-17.9%
c1ccc(-c2ccccc2-c2ccccc2-c2ccccc2)cc1,-58.8%,-5.6%,-5.9%,-39.5%,21.5%,-12.3%
CC(C)(O)C#Cc1ccccc1,-0.85%,-8.2%,-0.95%,-24.8%,-9.5%,11.1%
C[C@]12CC[C@@H]3c4ccc(OS(=O)(=O)O)cc4CC[C@H]3[C@@H]1CCC2=O,22.2%,-0.4%,12.2%,18.4%,23.6%,3.15%
CC1(c2nc3ccccc3s2)CCCO1 (centres undefined),-6.1%,23.8%,7.6%,-13.7%,7.55%,8.4%
CCCOC(=O)C(=O)OCCC,2.15%,21.6%,-23.8%,-6%,-11.3%,-9.2%
CN1CCCCC1=O,-0.15%,-2.6%,6.15%,8.65%,8.65%,9.8%

SMILES,growth inhibition [1],growth inhibition [2],growth inhibition [3],growth inhibition [4],growth inhibition [5],growth inhibition [6]
COc1cc(/C=C(\C#N)c2ccccc2)cc(OC)c1,43.8%,-13.5%,-9.6%,-9.8%,17.4%,-28.9%
OCC1OC2OC(c3ccccc3)(c3ccc(OCc4ccccc4)nc3OCc3ccccc3)OC2C1O (centres undefined),25.9%,2.6%,0.6%,14.8%,-10.4%,2.8%
COc1cc(N=Nc2cccc(S(=O)(=O)O)c2)ccc1NC(=O)c1ccc(C(=O)Nc2ccc(N=Nc3cccc(S(=O)(=O)O)c3)cc2OC)cc1,3.35%,17.4%,23%,-8.2%,-13.8%,21.2%
C=CCc1cc(C(=O)C(=O)c2cc(CC=C)c(OC(C)=O)c(OC)c2)cc(OC)c1OC(C)=O,3.2%,6.75%,6.45%,6.8%,-5.85%,8.25%
Fc1cccc2cccnc12,0.05%,-4.45%,11.2%,5.65%,12.7%,7.4%
N#CCCC(C(=O)O)C(=O)CN1C(=O)c2ccccc2C1=O (centres undefined),5.15%,-7.95%,0.4%,-7.75%,0.4%,7.6%
N#CC1C=Cc2ccccc2N1C(=O)Oc1ccccc1 (centres undefined),1.5%,14.3%,10.6%,18.6%,-7.8%,16.6%
CCc1ccccc1NC(=O)/C=N/O,-27.9%,-24.1%,-17.6%,-7.3%,-22.6%,-11.2%
CCOP(=O)(OCC)/C(C#N)=C/c1ccc(N(C)C)cc1,16.3%,-9.2%,12.4%,9.8%,-13.9%,5.8%
CCCCCCCCCCCCOC(=S)CCl,-10.9%,-10.7%,10.8%,-18.9%,4.55%,14.7%
NC(=O)C1CCCNC1 (centres undefined),-6.6%,-6.65%,-10.4%,-13.6%,15.6%,6.85%
CCCCCCCCCCCC(=O)N/N=C(\c1ccccc1)c1ccc(Cl)cc1,91.5% (active),88.2% (active),93.5% (active),86.9% (active),76.5% (active),91.3% (active)
CCOC(=O)c1c(C)c(C)cc(C)c1C,-4.75%,-7.6%,-5.45%,6.15%,2.3%,-10.8%
Cc1ccc(S(=O)(=O)NCCN)cc1,9.45%,11.2%,24.2%,-19.5%,-6.4%,-3.3%
COC1N(c2ccccc2)CCN1c1ccccc1,3.05%,6.1%,-23.2%,4.75%,5.55%,8.3%
O=C(O)c1ccccc1SC(Sc1ccccc1C(=O)O)c1cccs1,12.4%,-9.65%,3.75%,-4.55%,6.25%,4%
CC[N+](C)(CC)C(Cc1ccccc1)c1ccccc1 (centres undefined),1%,8.8%,24.6%,23%,-5.8%,4.3%
CCOc1ncnc2ccc(Cl)c(I)c12,12.2%,0.55%,24.6%,10.2%,35.9%,16.7%
CCC(C1=CCCCC1)c1nc2c([nH]1)c(=O)n(C)c(=O)n2C (centres undefined),7.95%,8.5%,23.6%,8.65%,17.6%,45.5%
